# Of roughly 7,900 targets only a part is listed; those with a hit were picked by preference. About 0.6% of all pairs of compound and target were hits. Values without a mark were called inactive.
# How the values were obtained:
# Test in all cases: log2 fold change, soluble protein after heating vs DMSO (PISA); higher = thermal stabilisation; K562 cells, 10 uM, 30 min; active = over 0.2 and 3.5 SD of the protein, either way, in both replicates (recomputed)
# [1] = compound: CS(=O)(=O)c1ccc(-c2cnc(N)c(C(=O)Nc3ccccc3)n2)cc1
# Method in brief: (§1)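 K562 cells at 2×10^6 cells/mL were exposed to 10 μM compound for 30 min, then aliquots were heated for 3 min across 48°C-58°C, pooled, and extracted in PBS containing 0.5% NP-40 at 4°C. The supernatant after 21,000xg for 90 min was taken as soluble protein and measured by TMTpro 16plex LC-MS/MS with channel sums equalised. Thermal stability is reported relative to control samples, with values from duplicates. Fold changes are given on a log2 scale.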
# [2] = compound: C[C@@H](Oc1cc(-c2cnn(C3CCNCC3)c2)cnc1N)c1c(Cl)ccc(F)c1Cl [crizotinib]
# Method in brief: as §1
# [3] = compound: C[C@@H]1COCCN1C2=NC(=NC(=C2)C3(CC3)S(=O)(=O)C)C4=C5C=CNC5=CC=C4
# Method in brief: as §1
# [4] = compound: C[C@H](C1=CC=C(C=C1)C(=O)NC2=C3C=CNC3=NC=C2)N
# Method in brief: as §1
# [5] = compound: C[C@H](Nc1ncnc2nc[nH]c12)c1cc2cccc(Cl)c2c(=O)n1-c1ccccc1 [duvelisib]
# Method in brief: as §1
# [6] = compound: Cc1cc(Nc2cc(CN3CCOCC3)c3nc(C)c(Cc4ccc(Cl)cc4F)n3n2)n[nH]1 [gandotinib]
# Method in brief: as §1
# [7] = compound: Cc1cc(Nc2cc(N3CCN(C)CC3)nc(Sc3ccc(NC(=O)C4CC4)cc3)n2)n[nH]1 [tozasertib]
# Method in brief: as §1
# [8] = compound: Cc1cc(SCc2sc(-c3ccc(C(F)(F)F)cc3)nc2C)ccc1OCC(=O)O
# Method in brief: as §1
# [9] = compound: Cc1ccc(-n2nc(C(C)(C)C)cc2NC(=O)Nc2ccc(OCCN3CCOCC3)c3ccccc23)cc1 [doramapimod]
# Method in brief: as §1
# [10] = compound: Cc1ccc(C(=O)N(CCCN)[C@@H](c2nc3cc(Cl)ccc3c(=O)n2Cc2ccccc2)C(C)C)cc1 [ispinesib]
# Method in brief: as §1
# [11] = compound: Cc1ccc(NC(=O)c2ccc(CN3CC[C@H](N(C)C)C3)c(C(F)(F)F)c2)cc1Nc1nccc(-c2cncnc2)n1 [bafetinib]
# Method in brief: as §1
# [12] = compound: Cc1cccc(CC(=O)N2CCc3c2ccc(-c2cn(C)c4ncnc(N)c24)c3F)n1
# Method in brief: as §1
# [13] = compound: Cc1cn(-c2cc(NC(=O)c3ccc(C)c(Nc4nccc(-c5cccnc5)n4)c3)cc(C(F)(F)F)c2)cn1 [nilotinib]
# Method in brief: as §1
# [14] = compound: Cc1nc(Nc2n[nH]c3c2CN(C(=O)N[C@H](CN(C)C)c2ccccc2)C3(C)C)c2sccc2n1
# Method in brief: as §1
# [15] = compound: Cc1nc(Nc2ncc(C(=O)Nc3c(C)cccc3Cl)s2)cc(N2CCN(CCO)CC2)n1 [dasatinib]
# Method in brief: as §1
# [16] = compound: Cc1ncc(-c2ccnc(Nc3ccc(S(C)(=O)=O)cc3)n2)n1C(C)C
# Method in brief: as §1
# [17] = compound: Cn1cc(-c2ccc3c(c2)CCN3C(=O)Cc2cccc(C(F)(F)F)c2)c2c(N)ncnc21
# Method in brief: as §1
# [18] = compound: Cn1cc(-c2ccc3nnc(C(F)(F)c4ccc5ncccc5c4)n3n2)cn1
# Method in brief: as §1
# [19] = compound: Cn1cncc1[C@@](N)(c1ccc(Cl)cc1)c1ccc2c(c1)c(-c1cccc(Cl)c1)cc(=O)n2C [tipifarnib]
# Method in brief: as §1
# [20] = compound: FC(F)(F)c1ccc(/C=C/c2nc(COc3ccc(CCCCn4ccnn4)cc3)co2)cc1 [mubritinib]
# Method in brief: as §1
# Sequence of UniProt O43818 (O43818 whole entry, looked up): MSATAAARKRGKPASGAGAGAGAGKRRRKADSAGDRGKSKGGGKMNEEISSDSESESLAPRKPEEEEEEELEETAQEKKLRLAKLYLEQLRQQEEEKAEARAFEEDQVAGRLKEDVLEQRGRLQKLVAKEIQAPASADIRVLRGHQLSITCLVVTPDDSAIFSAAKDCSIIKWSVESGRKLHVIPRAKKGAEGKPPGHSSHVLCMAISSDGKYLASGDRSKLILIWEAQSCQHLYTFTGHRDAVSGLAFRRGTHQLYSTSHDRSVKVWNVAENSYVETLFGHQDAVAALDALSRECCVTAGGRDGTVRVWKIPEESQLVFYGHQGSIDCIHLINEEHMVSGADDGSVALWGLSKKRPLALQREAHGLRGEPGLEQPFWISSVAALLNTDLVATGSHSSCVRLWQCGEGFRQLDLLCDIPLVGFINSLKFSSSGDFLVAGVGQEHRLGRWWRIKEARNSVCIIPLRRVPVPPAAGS
# Sequence of UniProt Q9H2M9 (Q9H2M9 whole entry, looked up): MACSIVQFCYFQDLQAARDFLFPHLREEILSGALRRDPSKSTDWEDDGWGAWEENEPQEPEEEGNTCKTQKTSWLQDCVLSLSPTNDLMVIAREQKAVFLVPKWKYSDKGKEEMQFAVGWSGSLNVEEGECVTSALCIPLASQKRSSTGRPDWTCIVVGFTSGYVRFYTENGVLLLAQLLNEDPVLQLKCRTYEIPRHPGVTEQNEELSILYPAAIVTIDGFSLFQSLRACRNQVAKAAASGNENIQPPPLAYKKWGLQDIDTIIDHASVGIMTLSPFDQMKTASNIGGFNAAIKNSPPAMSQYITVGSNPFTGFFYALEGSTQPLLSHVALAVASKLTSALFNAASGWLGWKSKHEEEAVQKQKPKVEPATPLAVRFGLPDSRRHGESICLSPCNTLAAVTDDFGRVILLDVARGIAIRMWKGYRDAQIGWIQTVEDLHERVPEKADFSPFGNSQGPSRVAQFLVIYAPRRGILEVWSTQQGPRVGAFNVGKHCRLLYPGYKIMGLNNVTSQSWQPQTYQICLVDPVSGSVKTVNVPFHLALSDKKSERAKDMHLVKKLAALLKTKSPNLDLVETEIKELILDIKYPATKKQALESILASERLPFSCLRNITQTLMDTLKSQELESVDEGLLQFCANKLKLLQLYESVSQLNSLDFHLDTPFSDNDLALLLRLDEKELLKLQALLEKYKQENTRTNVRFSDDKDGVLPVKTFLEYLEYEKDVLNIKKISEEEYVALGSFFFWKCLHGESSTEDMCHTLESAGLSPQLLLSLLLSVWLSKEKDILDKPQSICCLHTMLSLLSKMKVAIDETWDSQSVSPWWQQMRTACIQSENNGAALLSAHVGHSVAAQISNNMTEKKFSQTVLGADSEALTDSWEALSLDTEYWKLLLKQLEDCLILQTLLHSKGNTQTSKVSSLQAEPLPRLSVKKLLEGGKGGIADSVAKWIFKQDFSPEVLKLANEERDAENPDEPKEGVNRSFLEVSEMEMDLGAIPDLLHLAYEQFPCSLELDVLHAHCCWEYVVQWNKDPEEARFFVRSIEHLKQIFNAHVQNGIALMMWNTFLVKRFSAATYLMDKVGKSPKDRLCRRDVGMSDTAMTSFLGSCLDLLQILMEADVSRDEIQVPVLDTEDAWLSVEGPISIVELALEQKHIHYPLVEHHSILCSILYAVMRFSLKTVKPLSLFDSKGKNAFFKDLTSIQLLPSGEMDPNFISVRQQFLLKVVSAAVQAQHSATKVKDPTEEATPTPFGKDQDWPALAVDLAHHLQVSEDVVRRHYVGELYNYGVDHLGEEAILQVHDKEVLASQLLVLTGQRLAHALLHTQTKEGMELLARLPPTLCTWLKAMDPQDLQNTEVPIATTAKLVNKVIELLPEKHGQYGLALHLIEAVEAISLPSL
# Sequence of UniProt P46063 (P46063 whole entry, looked up): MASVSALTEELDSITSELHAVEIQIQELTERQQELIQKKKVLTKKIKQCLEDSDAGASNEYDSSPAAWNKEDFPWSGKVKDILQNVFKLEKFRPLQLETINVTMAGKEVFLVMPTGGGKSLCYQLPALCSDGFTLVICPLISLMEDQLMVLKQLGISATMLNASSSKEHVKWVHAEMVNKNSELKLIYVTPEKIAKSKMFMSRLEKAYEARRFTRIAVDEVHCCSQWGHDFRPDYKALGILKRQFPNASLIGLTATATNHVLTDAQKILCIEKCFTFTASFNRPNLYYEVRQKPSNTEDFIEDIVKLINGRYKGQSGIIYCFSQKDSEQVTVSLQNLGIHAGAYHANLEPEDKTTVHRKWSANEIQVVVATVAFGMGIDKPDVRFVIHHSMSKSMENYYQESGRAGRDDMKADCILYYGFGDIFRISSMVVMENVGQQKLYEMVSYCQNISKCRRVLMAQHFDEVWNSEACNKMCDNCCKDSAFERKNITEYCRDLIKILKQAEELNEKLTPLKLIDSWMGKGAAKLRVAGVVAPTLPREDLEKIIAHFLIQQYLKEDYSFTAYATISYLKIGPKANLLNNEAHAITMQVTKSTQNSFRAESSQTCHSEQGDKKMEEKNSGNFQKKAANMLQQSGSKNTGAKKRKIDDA
# Sequence of UniProt Q92696 (Q92696 whole entry, looked up): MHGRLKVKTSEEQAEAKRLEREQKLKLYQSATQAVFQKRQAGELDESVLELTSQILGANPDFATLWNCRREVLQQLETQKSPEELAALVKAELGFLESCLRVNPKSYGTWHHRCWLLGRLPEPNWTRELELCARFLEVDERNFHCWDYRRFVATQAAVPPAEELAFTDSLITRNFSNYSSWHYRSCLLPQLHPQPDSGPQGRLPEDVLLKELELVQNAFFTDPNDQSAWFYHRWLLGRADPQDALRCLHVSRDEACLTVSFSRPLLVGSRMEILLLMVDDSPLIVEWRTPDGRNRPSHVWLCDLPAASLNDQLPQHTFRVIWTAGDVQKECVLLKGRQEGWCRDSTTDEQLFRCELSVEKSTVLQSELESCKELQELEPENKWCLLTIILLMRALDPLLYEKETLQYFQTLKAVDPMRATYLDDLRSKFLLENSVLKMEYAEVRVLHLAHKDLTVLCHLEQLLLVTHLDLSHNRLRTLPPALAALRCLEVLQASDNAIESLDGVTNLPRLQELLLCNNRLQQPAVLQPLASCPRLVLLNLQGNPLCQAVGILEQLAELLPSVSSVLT
# Sequence of UniProt Q13546 (Q13546 whole entry, looked up): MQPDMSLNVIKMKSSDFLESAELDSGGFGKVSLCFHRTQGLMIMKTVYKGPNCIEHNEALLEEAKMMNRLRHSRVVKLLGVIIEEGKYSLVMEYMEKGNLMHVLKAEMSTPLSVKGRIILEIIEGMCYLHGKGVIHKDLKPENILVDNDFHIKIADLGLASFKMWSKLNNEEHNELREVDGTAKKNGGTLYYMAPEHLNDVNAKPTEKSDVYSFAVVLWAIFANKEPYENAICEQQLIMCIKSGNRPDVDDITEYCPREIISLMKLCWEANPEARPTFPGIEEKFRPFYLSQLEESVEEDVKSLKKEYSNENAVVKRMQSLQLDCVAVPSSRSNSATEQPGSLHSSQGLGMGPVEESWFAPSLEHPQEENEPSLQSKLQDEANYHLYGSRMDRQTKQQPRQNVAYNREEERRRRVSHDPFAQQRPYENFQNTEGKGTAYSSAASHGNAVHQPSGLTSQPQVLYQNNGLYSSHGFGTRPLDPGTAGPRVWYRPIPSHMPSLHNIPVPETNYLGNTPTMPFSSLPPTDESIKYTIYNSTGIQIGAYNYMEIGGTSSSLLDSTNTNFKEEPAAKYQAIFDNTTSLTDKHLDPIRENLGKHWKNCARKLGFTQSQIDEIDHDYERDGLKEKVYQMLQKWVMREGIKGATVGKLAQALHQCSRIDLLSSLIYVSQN
# Sequence of UniProt Q9Y6Y8 (Q9Y6Y8 whole entry, looked up): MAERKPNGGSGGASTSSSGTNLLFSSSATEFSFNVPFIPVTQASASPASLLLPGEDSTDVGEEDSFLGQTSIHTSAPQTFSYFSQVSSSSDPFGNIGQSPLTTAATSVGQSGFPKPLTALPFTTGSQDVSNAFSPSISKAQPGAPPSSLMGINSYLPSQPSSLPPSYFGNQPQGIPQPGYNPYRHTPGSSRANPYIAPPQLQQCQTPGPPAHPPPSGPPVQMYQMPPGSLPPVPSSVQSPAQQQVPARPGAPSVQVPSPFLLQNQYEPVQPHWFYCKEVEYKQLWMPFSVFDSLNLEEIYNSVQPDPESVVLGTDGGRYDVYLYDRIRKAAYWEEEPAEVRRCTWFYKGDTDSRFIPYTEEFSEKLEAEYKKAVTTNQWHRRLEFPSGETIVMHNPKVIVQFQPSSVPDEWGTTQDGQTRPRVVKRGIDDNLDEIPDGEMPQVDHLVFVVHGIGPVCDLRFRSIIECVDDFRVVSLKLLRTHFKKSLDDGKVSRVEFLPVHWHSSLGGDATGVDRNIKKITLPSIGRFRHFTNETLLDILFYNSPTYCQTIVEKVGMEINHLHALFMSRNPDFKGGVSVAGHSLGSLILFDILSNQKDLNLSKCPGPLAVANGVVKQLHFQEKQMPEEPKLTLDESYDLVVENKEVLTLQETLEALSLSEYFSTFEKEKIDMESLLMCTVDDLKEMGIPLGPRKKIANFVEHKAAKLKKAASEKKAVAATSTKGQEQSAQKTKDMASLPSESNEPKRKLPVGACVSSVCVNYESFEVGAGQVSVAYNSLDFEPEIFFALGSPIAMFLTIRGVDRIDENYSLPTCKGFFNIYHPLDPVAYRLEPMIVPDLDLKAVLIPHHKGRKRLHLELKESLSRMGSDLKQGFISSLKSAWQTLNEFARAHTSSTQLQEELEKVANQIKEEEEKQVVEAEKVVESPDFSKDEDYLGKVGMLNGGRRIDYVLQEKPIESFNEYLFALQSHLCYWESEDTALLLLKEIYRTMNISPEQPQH
# Sequence of UniProt Q8N5L8 (Q8N5L8 whole entry, looked up): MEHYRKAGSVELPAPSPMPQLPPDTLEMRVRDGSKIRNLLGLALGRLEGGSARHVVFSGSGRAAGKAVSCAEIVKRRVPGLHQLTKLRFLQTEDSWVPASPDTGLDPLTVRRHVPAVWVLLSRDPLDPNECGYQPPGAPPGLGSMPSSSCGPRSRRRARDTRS
# Sequence of UniProt Q8N0T1 (Q8N0T1 whole entry, looked up): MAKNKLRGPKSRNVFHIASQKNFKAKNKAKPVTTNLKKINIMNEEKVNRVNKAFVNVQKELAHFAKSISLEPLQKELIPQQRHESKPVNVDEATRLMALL
Target,log2 fold change [1],log2 fold change [2],log2 fold change [3],log2 fold change [4],log2 fold change [5],log2 fold change [6],log2 fold change [7],log2 fold change [8],log2 fold change [9],log2 fold change [10],log2 fold change [11],log2 fold change [12],log2 fold change [13],log2 fold change [14],log2 fold change [15],log2 fold change [16],log2 fold change [17],log2 fold change [18],log2 fold change [19],log2 fold change [20]
RPL31 (UniProt P62899),-0.08,0.079,-0.56,0.396,-0.158,0.35,0.029,-0.001,0.173,-0.167,0.342,0.024,0.001,0.179,0.14,-0.041,-0.231,-0.082,0.151,-0.095
RPS14 (UniProt P62263),-0.049,-0.075,-0.22,0.183,-0.131,0.056,0.016,0.023,0.071,0.002,0.265,-0.061,0.029,0.184,-0.011,-0.047,-0.081,-0.091,0.07,-0.05
RPS19 (UniProt P39019),-0.12,0.023,-0.309,0.182,-0.11,0.201,0.033,0.018,0.05,-0.081,0.242,-0.026,0.046,0.181,0.083,-0.021,-0.11,-0.068,0.055,-0.037
SEC23IP (UniProt Q9Y6Y8),0.142,-0.238,0.055,0.039,0.021,-0.212,-0.002,0.074,0.043,-0.166,-0.23,0.036,-0.017,-0.061,-0.143,-0.026,0.148,0.009,-0.057,0.014
RBM22 (UniProt Q9NW64),-0.045,0.061,-0.053,0.121,-0.052,-0.04,-0.052,0,-0.025,-0.053,-0.085,0,-0.019,-0.051,-0.07,0.024,-0.133,-0.071,0.008,-0.048
RPP25L (UniProt Q8N5L8),-0.031,0.059,-0.014,0.145,0.06,0.045,-0.01,-0.019,-0.005,-0.027,0.143,-0.04,0.044,-0.087,0.09,-0.031,-0.058,0.004,0.044,-0.004
RAD51 (UniProt Q06609),0.005,-0.061,-0.079,-0.019,0.108,0.01,-0.026,-0.005,-0.025,-0.009,-0.002,0.021,-0.082,-0.006,-0.009,0.04,0.037,0.003,0.11,-0.017
SEPTIN5 (UniProt Q99719),0.004,0.017,0.036,-0.036,0.002,-0.023,-0.008,-0.017,-0.017,0.027,-0.017,0.021,-0.011,0.002,-0.048,-0.006,0.051,0.025,-0.024,0.007
RIOK2 (UniProt Q9BVS4),0.059,-0.057,-0.167,0.189,-0.037,0.263,-0.001,0.053,0.084,-0.019,0.27,0.003,0.094,0.202,0.013,0.231,-0.041,-0.067,-0.003,0.014
RB1 (UniProt P06400),0.041,-0.112,0.117,-0.07,0.033,-0.168,-0.001,-0.024,0.022,-0.002,0.006,0.01,0.015,-0.378 (active),0.011,-0.716 (active),0.082,0.011,0.004,0.046
SETMAR (UniProt Q53H47),0.077,0.036,-0.028,0.134,-0.004,-0.129,-0.061,0.003,0.024,0.164,0,-0.07,-0.104,0.117,-0.013,0.163,0.028,0.127,0.054,0.04
RRP9 (UniProt O43818),-0.05,0.084,-0.2,0.031,-0.029,0.056,0.121,-0.054,0.063,0.12,-0.02,-0.103,0.046,-0.042,0.106,-0.107,-0.062,-0.102,0.074,-0.046
RAB33B (UniProt Q9H082),0.007,0.106,0.064,-0.037,0.058,-0.095,-0.032,-0.038,-0.021,-0.065,-0.01,0.012,0.01,0.018,-0.058,0.022,0,0.151,0.024,-0.01
RBM12 (UniProt Q9NTZ6),0.079,0.005,0.16,-0.109,0.011,-0.132,0.04,0.1,-0.076,0.008,0.026,0.046,-0.108,-0.227,-0.287,-0.09,0.048,0.015,-0.061,0.032
RSPRY1 (UniProt Q96DX4),-0.037,0.11,0.02,-0.006,0.142,0.067,-0.053,0.012,0.083,0.033,0.052,-0.05,0.012,-0.037,-0.036,0.01,0.007,-0.049,0.093,-0.039
RECQL (UniProt P46063),0.031,0.033,0.112,-0.082,0.051,-0.057,0.001,0.003,-0.011,0.056,0.005,-0.019,0.025,0.006,-0.043,-0.033,0.055,-0.006,-0.034,0.017
RBIS (UniProt Q8N0T1),-0.157,-0.097,-0.086,0.069,-0.028,0.053,-0.014,-0.045,0.062,0.009,0.012,-0.058,-0.058,0.101,0.008,-0.079,0.023,0.004,-0.02,0.021
SLC18B1 (UniProt Q6NT16),0.027,-0.404 (active),0.06,-0.034,0.047,0.092,-0.097,-0.07,-0.002,-0.193,-0.071,0,-0.024,0.04,0.063,-0.016,0.034,0.198,-0.029,-0.018
RPS25 (UniProt P62851),-0.101,-0.041,-0.286,0.239,-0.083,0.239,0.028,0.032,0.178,-0.148,0.259,-0.007,0.015,0.174,0.07,-0.032,-0.177,-0.077,0.062,-0.068
RBM27 (UniProt Q9P2N5),0.006,0.021,0.026,-0.174,0.001,-0.019,0.027,0.09,-0.035,-0.122,0.007,0.078,0.019,-0.91 (active),-0.07,-0.07,0.053,0.041,-0.005,0.023
RAB3GAP2 (UniProt Q9H2M9),0.019,-0.064,-0.024,0.213,-0.046,0.003,0.048,0.119,0.046,-0.097,0.059,0.091,-0.026,-0.088,-0.14,0.006,-0.077,-0.029,-0.046,-0.087
RABGGTA (UniProt Q92696),-0.035,-0.076,0.046,-0.058,0.045,-0.004,-0.036,-0.008,0.017,0.026,-0.019,0.027,0.033,-0.088,0.076,-0.076,0.089,-0.015,0.08,0.002
RIPK1 (UniProt Q13546),0.058,0.274,-0.01,0.09,-0.1,0.301,1.05 (active),0.118,0.031,-0.155,0.209,1.12 (active),-0.007,-0.196,0.197,1.18 (active),1.49 (active),-0.052,-0.121,-0.089

# From the supplement of paper PMC10849652
